# Pf apPOL inh = Pf-apPOL inhibitors, biochemical, fluorescence. Plasmodium falciparum apicoplast DNA polymerase (apPOL). AID 1794808, 2022. hit rate 0.25% among 210,000. Recombinant Pf-apPOL, molecular beacon fluorescence, 1.5 h. inhibition, % at 10 µM
# mHTT-CaM PPI inh = mutant huntingtin-calmodulin interaction inhibitors – biochemical, AlphaScreen, primary screen; AID 1671202, 2021; inhibition, % at 15 µM; P42858; hit rate 3.6% among 190,000; AlphaScreen His-mHTT/GST-CaM binding, luminescence;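 note: 0% = both proteins with DMSO and 100% = one protein alone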
# * marks the source's active call; other numbers are inactive results; i = inactive; / = not tested or not shown. Shown are actives, neighbours in structure and some others; about 3.5% of the full set was active somewhere. Cut-off read from the data, not from the text of the source: active = inhibition above about 50%; inactive = the rest.
SMILES,Pf apPOL inh,mHTT-CaM PPI inh
Cc1noc(C)c1C1CCCN1C(=O)c1cc2nc(C3CC3)cc(C(F)(F)F)n2n1 (stereo unspecified),-1,-1
O=C(c1cccc(Cl)c1)N1CCC(=O)N([C@H](COCc2ccccc2)Cc2ccccc2)CC1,-4,66*
COc1cc(OC)cc(C(=O)N2CC3CC2CC3NC(=O)c2cccnc2)c1 (stereo unspecified),-2,1
Cc1ccc(-c2nc(NC(=O)c3cncc(Br)c3)sc2C)cc1,3,6
Cc1nc2c(ccc3nc(NC(=O)c4ccc5c(c4)OCCO5)sc32)s1,1,69*
O=C(/C=C/c1ccccc1)Nc1c(-c2ccccc2)nc2ccccn12,-7,61*
CC(=O)N1CC(=O)NC(=Cc2cccnc2)C1=O,52*,/
CCN1c2ccccc2-n2cccc2C12CCN(C(=O)Nc1cc(C)ccc1C)CC2,-2,0
CCCn1ccc2oc(C)c(C(=O)N3CCN(c4cccc(C)c4)CC3)c2c1=O,0,67*
COc1ccc(C2C3=C(CCCC3=O)Nc3nc(-c4ccc(N(C)C)cc4)nn32)cc1OC (stereo unspecified),2,80*
COc1ccc(CN2CCc3cc(OC)c(OC)cc3C2)cc1,0,-2
O=C(NCC(c1cccs1)S(=O)(=O)c1ccccc1)Oc1ccccc1 (stereo unspecified),2,2
N#CC1=C(N)C(C#N)(C#N)C(c2ccc(O)cc2)C2CCCC=C12 (stereo unspecified),-4,-3
CC1CCN(S(=O)(=O)N2CCCC(C(=O)NC(C)C)C2)CC1 (stereo unspecified),95*,4
COc1ccc(OC)c(C2CC(c3ccc(C)cc3)Nc3nnnn32)c1 (stereo unspecified),0,6
O=C(Nc1nnc(-c2ccc(Br)s2)o1)c1cccs1,-27,6
Cc1ccc(-c2nc3s/c(=C\c4ccc(C)o4)c(=O)n3n2)cc1,3,1
CC1=Nc2ccccc2C1=Cc1sc(=O)n(-c2ccccc2)c1O,4,26
Cc1cc(Cl)ccc1N(CC(=O)NC(C)c1ccccc1)S(C)(=O)=O (stereo unspecified),-12,-5
CC1=C(C(=O)Nc2ccccn2)C(c2cccc([N+](=O)[O-])c2)n2ncnc2N1 (stereo unspecified),-1,5
COc1cccc2c1C(=O)c1c(O)c3c(c(O)c1C2=O)CC(O)(C(=O)CO)CC3OC1CC(N)C(O)C(C)O1 (stereo unspecified),i,/
O=C(c1cc(-c2ccc(F)cc2)on1)N1CCCC1c1ccc(F)cc1 (stereo unspecified),-5,-5
COc1cccc(N2CCN(S(=O)(=O)c3ccc4[nH]c5c(c4c3)CCCC5)CC2)c1,-4,55*
Nc1ccc(-c2cc(-c3ccccc3)nc(-c3ccc(N)cc3)n2)cc1,-6,8
COc1ccc(NC(=O)c2c(NC(C)=O)sc3c2CCCC3)c(OC)c1,-2,-1
SMILES,Pf apPOL inh,mHTT-CaM PPI inh
Cc1cc(N2CCN(C(=O)c3c(F)cccc3F)CC2)c(F)cc1[N+](=O)[O-],6,-3
COCCCNC(=O)c1cnn2c(C)c(Cc3c(C)cc(C)cc3C)c(C)nc12,-12,24
Cc1ccc(NC(=O)NC2CCN(c3ccccc3)C2=O)c(C)c1 (stereo unspecified),1,-5
CCCC1c2ccc(C)n2CCN1C(=O)Nc1ccccc1C(=O)OCC (stereo unspecified),-5,4
CCC(C)NC(=O)C1(O)c2ccccc2NC(=O)N1c1cccc(OC)c1 (stereo unspecified),-5,-3
CCOc1cccc(C(Nc2cccc(C)n2)c2ccc3ccc(C)nc3c2O)c1 (stereo unspecified),-58,70*
CCC[C@H]1[C@@H](OC(=O)Oc2ccc([N+](=O)[O-])cc2)CC[C@@]23CCCN2C(=O)CCC[C@@H]13,0,58*
CC1CCc2cc(F)ccc2N1C(=O)c1ccc([N+](=O)[O-])cc1 (stereo unspecified),-4,11
COC(=O)Oc1ccc2c(=O)c(Oc3ccc(C)cc3)coc2c1,16,80*
O=S1(=O)c2ccc(N3CCC[C@H]3CO)cc2OCCCN1C1CC1,0,-14
O=C1C(=Cc2ccc(Br)o2)C(=O)c2ccccc21,0,77*
Cc1c(C(=O)NCc2ccccc2)oc2ccc(S(=O)(=O)N3CC(C)CC(C)C3)cc12 (stereo unspecified),4,-2
Nc1c(Cl)cc(Cl)cc1[N+](=O)[O-],-4,2
Cc1ccnc(Nc2nc(C)c(C(=O)N3CCCC3)s2)c1,24,1
Nc1ccc(S(N)(=O)=O)cc1,/,-4
CCOC(=O)c1cccc(NC(=O)N2CCC3(CC2)Nc2ccccc2-n2cccc23)c1,-5,66*
Oc1c(C=NCc2ccc(Cl)cc2Cl)[nH]c2ccc(Br)c(Cl)c12,0,58*
CC(C)NC(=O)c1cccc(Br)c1,-1,-5
NNc1nc(Nc2ccccc2)nc(N2CCCC2)n1,-6,81*
CCOc1ccc(-c2cn3ccn(-c4ccc(F)c(F)c4)c(=O)c3n2)cc1,0,-7
Cc1cccnc1N(C(=O)c1ccccc1F)C(=O)c1ccccc1F,0,5
COc1cc2c(c(OC)c1[N+](=O)[O-])C=CC1(O2)N(C)c2ccccc2C1(C)C (stereo unspecified),3,32
CCCn1ncc(N2CCC(C(=O)Nc3ccc(OC)cc3OC)CC2)cc1=O,-2,20
COc1ccc(OC)c(CNC(=O)c2ccc3[nH]c4c(c3c2)CN(C(C)=O)CC4)c1,8,44
COCCCNC(=O)c1cc2c(=O)n3cccc(C)c3nc2n(C(C)C)c1=N,3,0
SMILES,Pf apPOL inh,mHTT-CaM PPI inh
CCOc1ccc(N2C(=O)CS/C2=C(\C(Cl)=C(Cl)Cl)[N+](=O)[O-])cc1,-10,57*
COc1cc(CCC(C)NC(=O)C2CCCCC2)ccc1OC(=O)C1CCCCC1 (stereo unspecified),3,/
C=CCn1c(=N)n(CC(=O)c2ccc(Cl)c(Cl)c2)c2ccccc21,-4,-46
CC(=O)NC(c1ccc(C(C)C)cc1)c1ccc2cccnc2c1O (stereo unspecified),-34,100*
Cc1cccc(C2=NN(C(=O)CN3CCOCC3)C(c3ccccc3F)C2)c1 (stereo unspecified),4,36
Cc1ccc(CN2C(=O)NC3(CCN(C(=O)c4ccc(F)cc4F)CC3)C2=O)cc1,0,10
Cc1ccc(CN2C(=O)CCc3c(C)nc(-c4ccccc4)nc32)o1,20,90*
CC(C)C12CC3CC(CC(C(=O)NN)(C3)C1)C2,-5,-7
CC(=O)Nc1ccc(S(=O)(=O)Nc2ccc(Oc3ccccc3)cc2)cc1,-22,87*
CC(C)c1ccc(N2CC(C(=O)NCc3ccccn3)CC2=O)cc1 (stereo unspecified),-4,9
Nc1nnc(Cc2ccccc2)s1,-7,-6
O=C(Nc1nnc(CCS(=O)(=O)c2ccc(Br)cc2)s1)c1ccc(F)cc1,-4,-2
CCN(CC)c1ccc(Nc2nc(-c3ccccn3)cs2)cc1,-4,100*

# Assay outcomes (PubChem)
